Experimental data published in PubChem BioAssay (EPA / NIEHS).
Several values for one entry are separate records, joined by “and”; a condition that tells them apart may be missing. Equal entries are not always repeated. Activity calls are given as the source filed them. Rule for the calls, unless noted: active = hit-call score of the fitted dose curve at least 0.9, where 1 is the maximum; inconclusive = response in the unintended direction; inactive = score below 0.9.

Target: Peroxisome proliferator-activated receptor gamma (Homo sapiens) (UniProt P37231)
Assay: OT_PPARg_PPARgSRC1_1440: Odyssey Thera (OT) 24-hour Protein-Complementation Assay for Peroxisome Proliferator-activated Receptor Gamma/ SRC-1 Co-activator (AID 2283388)
Conditions: not given
Summary of the method: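 HEK293T cells transiently transfected with PPARg and SRC-1 fused via (Gly4Ser)2 linker to split Venus YFP fragments (IFP1/IFP2) were dosed 24 h; fixed, Draq5-stained, imaged at 488/635 nm; nuclear/cytoplasmic fluorescence ratio scored versus DMSO baseline, gain-of-signal.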

Sequence of Peroxisome proliferator-activated receptor gamma (Homo sapiens) (P37231 whole entry, looked up): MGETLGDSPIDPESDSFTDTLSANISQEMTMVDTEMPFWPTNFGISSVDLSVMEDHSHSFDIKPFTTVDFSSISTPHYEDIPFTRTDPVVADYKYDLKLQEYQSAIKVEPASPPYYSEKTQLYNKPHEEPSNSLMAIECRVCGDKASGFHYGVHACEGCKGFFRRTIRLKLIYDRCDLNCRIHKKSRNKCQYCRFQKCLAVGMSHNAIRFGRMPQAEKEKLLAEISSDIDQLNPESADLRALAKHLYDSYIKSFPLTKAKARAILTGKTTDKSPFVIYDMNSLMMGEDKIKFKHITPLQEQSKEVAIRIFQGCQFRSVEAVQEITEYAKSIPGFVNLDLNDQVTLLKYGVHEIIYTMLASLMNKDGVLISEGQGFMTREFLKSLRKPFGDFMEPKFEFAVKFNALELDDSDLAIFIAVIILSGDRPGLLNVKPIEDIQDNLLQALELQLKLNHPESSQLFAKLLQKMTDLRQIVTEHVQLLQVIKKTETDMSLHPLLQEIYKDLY

Compound | outcome | AC50
FC(F)(F)C(F)(F)C(F)(F)C(F)(F)C(F)(F)C(F)(F)CCI | inactive | –
Cc1ccc(C)c(O)c1C | inactive | –
COc1ccc2c(c1)c(CC(=O)O)c(C)n2C(=O)c1ccc(Cl)cc1 | inactive | –
Cc1oc(-c2ccccc2)nc1CCOc1cccc2c1ccn2CCC(=O)O | – | 3.58 µM (active) and 2.88 µM (active)
Cc1ccc(C)c(C)c1 | inactive | –
CC(=O)Oc1ccccc1C(=O)O | inactive | –
CCNc1cccc(C)c1 | inactive | –
CCCCCCC(=O)OCC | inactive | –
NCC1(Cc2noc(=O)[nH]2)CCCCC1 | inactive | –
CCCCCCOCCO | inactive | –
Clc1cc(Cl)c(Cl)cc1Cl | inactive | –
C1CCC(SSC2CCCCC2)CC1 | inactive | –
Cc1ccc2ncccc2c1 | inactive | –
CNCc1cc(F)ccc1Oc1ccc(Cl)c(Cl)c1 | inactive | –
Cc1nc(C)nc(N2C[C@@H](C)N(c3ccnc([C@@H](C)O)n3)[C@@H](C)C2)n1 | inactive | –
CN1CCN(Cc2cc(-c3ccc4[nH]c(=O)oc4c3)co2)[C@@H](c2ccc(F)cc2)C1 | inactive | –
O=C(OCCCCCOC(=O)c1ccccc1)c1ccccc1 | inactive | –
Cc1cccc(C)c1O | inactive | –

Read-out: not listed separately
Assay: CEETOX_H295R_11DCORT: CeeTox H295R High-throughput Steroidogenesis Assay for 11-Deoxycortisol (11DCORT) (AID 2283432; active = hit-call score of the fitted dose curve at least 0.9, where 1 is the maximum; inactive = score below 0.9;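 for AC50: human adrenal H295R cells prestimulated with 10 µM forskolin for 48 h; 11-deoxycortisol secreted into the medium measured by LC-MS/MS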)
Conditions: actives raise or lower the signal
Summary of the method: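 Adrenal carcinoma line H295R, run per OECD 456 with minor changes, was forskolin-stimulated (10 uM, 48 h) before a 48 h chemical exposure at 0.1% DMSO. Secreted 11-deoxycortisol was quantified by HPLC-MS/MS.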

Compound | outcome | AC50
COc1ccc2c(c1)c(CC(=O)O)c(C)n2C(=O)c1ccc(Cl)cc1 | inactive | –
Cc1nc(-c2ccc3c(c2)CCN(CCC2CCC(NC(=O)/C=C/c4ccc(F)cc4)CC2)CC3)no1 (stereo not drawn) | – | 0.199 µM (active)
Cc1cccc(Nc2cc(Cl)nc(SCC(=O)O)n2)c1C | – | 7.04 µM (active)
COC(=O)c1ccc(O)cc1 | inactive | –
Cc1nc(C)nc(N2C[C@@H](C)N(c3ccnc([C@@H](C)O)n3)[C@@H](C)C2)n1 | inactive | –
CN1CCN(Cc2cc(-c3ccc4[nH]c(=O)oc4c3)co2)[C@@H](c2ccc(F)cc2)C1 | inactive | –
Nc1ccccc1N | inactive | –

Read-out: not listed separately
Assay: CEETOX_H295R_OHPREG: CeeTox H295R High-throughput Steroidogenesis Assay for OH-Pregnenolone (OHPREG) (AID 2283434; active = hit-call score of the fitted dose curve at least 0.9, where 1 is the maximum; inactive = score below 0.9)
Conditions: actives raise or lower the signal
Summary of the method: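 Readout: HPLC-MS/MS of 17alpha-hydroxypregnenolone in medium after 48 h chemical exposure of H295R cells pretreated with forskolin. Values fitted bidirectionally relative to DMSO; chemicals reducing viability to 20–70% were retested after 10-fold dilution.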

Compound | outcome | AC50
COc1ccc2c(c1)c(CC(=O)O)c(C)n2C(=O)c1ccc(Cl)cc1 | inactive | –
Cc1nc(-c2ccc3c(c2)CCN(CCC2CCC(NC(=O)/C=C/c4ccc(F)cc4)CC2)CC3)no1 (stereo not drawn) | – | 0.0518 µM (active)
Cc1cccc(Nc2cc(Cl)nc(SCC(=O)O)n2)c1C | – | 13.1 µM (active)
COC(=O)c1ccc(O)cc1 | inactive | –
CC=Cc1ccc(O)c(OC)c1 | – | 37.3 µM (active)
Cc1nc(C)nc(N2C[C@@H](C)N(c3ccnc([C@@H](C)O)n3)[C@@H](C)C2)n1 | inactive | –
CN1CCN(Cc2cc(-c3ccc4[nH]c(=O)oc4c3)co2)[C@@H](c2ccc(F)cc2)C1 | inactive | –
Nc1ccccc1N | inactive | –
